# For part of these data: Entries with a potency or affinity are not part of this list.
# Key:
# [1] = tested on: Staphylococcus aureus; assay: Antibacterial activity against Staphylococcus aureus MRSA ATCC 43300 (CO-ADD:GP_020); MIC in CAMBH media using NBS plates, by Resazurin F(560/590); type: functional; details: Concentration 20 uM, ASSAY_TEST Inhibition of Bacterial Growth, detection method Resazurin, Fluorescence (ex560/em590), MEDIA CAMHB, plate type 384well, CORNING #3640, time 18 hr
# [2] = tested on: Acinetobacter baumannii; assay: Antibacterial activity against Acinetobacter baumannii ATCC 19606 (CO-ADD:GN_034); MIC in CAMBH media using NBS plates, by Resazurin F(560/590); type: functional; details: Concentration 20 uM, ASSAY_TEST Inhibition of Bacterial Growth, detection method Resazurin, Fluorescence (ex560/em590), MEDIA CAMHB, plate type 384well, CORNING #3640, time 18 hr
# [3] = tested on: Escherichia coli; assay: Antibacterial activity against Escherichia coli ATCC 25922 (CO-ADD:GN_001); MIC in CAMBH media using NBS plates, by Resazurin F(560/590); type: functional; details: Concentration 20 uM, ASSAY_TEST Inhibition of Bacterial Growth, detection method Resazurin, Fluorescence (ex560/em590), MEDIA CAMHB, plate type 384well, CORNING #3640, time 18 hr
# [4] = tested on: Klebsiella pneumoniae; details: Concentration 20 uM; ASSAY_TEST Inhibition of Bacterial Growth; detection method Absorption (OD600); MEDIA CAMHB; plate type 384well; NBS; CORNING #3640; time 18 hr
# [5] = tested on: Candida albicans; details: 20 µM
# [6] = tested on: Cryptococcus neoformans; details: Concentration 20 uM; ASSAY_TEST Inhibition of Fungal Growth; detection method Resazurin; Absorption (OD600-OD570); plate type 384well; NBS; CORNING #3640
SMILES,Inhibition [1] [%],Inhibition [2] [%],Inhibition [3] [%],Inhibition [4] [%],Inhibition [5] [%],Inhibition [6] [%]
C1CCc2nc3c(nc2C1)CCCC3,13.53,-4.6,11.61,13.7,1.61,-2.79
O[C@@H](c1cc(-c2ccc(C(F)(F)F)cc2)nc(C(F)(F)F)c1)[C@H]1CCCCN1,4.92,7.22,8.91,19.18,3.72,-3.44
COc1ccccc1/C=C(\C#N)C(=O)O,12.51,1.75,5.31,6.46,6.96,-7.1
O=C(c1ccc(O)cc1)c1ccc(C(=O)c2ccc(O)cc2)cc1,20.54,4.24,2.65,14.45,3.86,-7.33
CC(C)c1ncc(CO)n1Cc1c(Cl)cccc1Cl,10.51,3.11,9.5,7.27,0.71,-9.37
NCC(=O)c1cccc2ccc[n+]([O-])c12,9.77,5.17,0.84,20.91,0.31,-8.51
COc1cc(C(=O)C(=O)c2ccc(O)c(OC)c2)ccc1O,-3.81,-13.36,16.47,8.6,1.86,-17.88
CCOC(=O)CC(=O)NC(C)(C)CCCCC(C)(C)NC(=O)CC(=O)OCC,-5.26,-12.04,17.83,13.05,-0.86,-4.13
Cn1ncc2c(Nc3ccccc3Cl)nc(Nc3ccccc3Cl)nc21,12.86,-3.35,-7.44,23.76,8.17,-4.25
COc1ccc(C(=S)N2CCN(c3ccccc3Cl)CC2)cc1OC,21.01,9.29,8.55,6.8,6.76,-9.03
CS(=O)(=O)O.Cc1cc2c(cc1[N+](=O)[O-])NC(CNC(C)C)CC2 (stereo not given),12.97,12.49,3.18,6.82,-0.29,-5.85
Nc1ccccc1C(=O)Nc1ccc(Cl)cc1Cl,13.76,-19.7,13.8,0.81,3.17,-17.52
NC(=O)c1ccc(/N=N/c2c(O)c3ccccc3[nH]c2=O)cc1,1.45,0.09,1.38,17.01,24,-1.63
O=CN/C=C\c1cc(O)ccc1O,-18.33,-7.5,-8.61,6.52,4.27,7.81
CC(=O)Nc1nc(C)c(CCCOc2ccc([N+](=O)[O-])cc2)c(O)n1,4.87,9.03,5.24,2.35,3.22,-1.34
CCOC(=O)Cc1cc(O)c2cc(C)ccc2n1,11.68,-4.86,11.33,2.93,-1.04,-11.29
O=C(Nc1cccc2ccccc12)c1cc2c(cc1Br)OCO2,5.22,3.29,17.42,10.46,2.94,-19.33
O=C(Cn1ccc(=O)[nH]c1=O)Nc1ccc(C(=O)O)c(O)c1,10.2,-9.39,10.79,11.75,-1.14,-6.61
CC12CCC(C(NC(=S)NN)C1=O)C2(C)C (stereo not given),2.53,-10.15,7.86,9.19,1.53,-9.53
CCN(CC)C(=O)Cn1ccc(NC(C)=O)nc1=O,-5.08,-19.36,5.52,3.42,0.38,-8.8
Cc1nnc(Cc2ccccc2)c2[nH]nc(C)c12,16.17,11.32,1.75,14.15,5.79,-4.44
COC(=O)c1ccc(Cn2cnc3c(Cl)ncnc32)cc1,-16.45,0.57,-10.62,2.87,-1.99,15.29
COC(=O)Cc1[nH]c(O)nc1C(=O)OC,5.51,-8.26,3.06,20.66,-0.45,-7.96
Oc1ccc(Cc2ccc(Cl)cc2)c(O)c1,10.37,-6.86,10.87,7.26,-0.85,-7.42
CC(C)NC(=O)c1ccc(C(C)C)cc1,10.05,-9.59,11.28,-3.37,-0.32,-8.3

# Reference: ChEMBL document CHEMBL4296182, “CO-ADD screening of NIH NCI Diversity Set V”
